Experimental data as given in PubChem BioAssay.
Several values for one entry are separate records, joined by “and”; a condition that tells them apart may be missing. Equal entries are not always repeated. Results filed as inconclusive are left out. For some assays here: Potency and affinity values are given separately. Activity calls are given as the source filed them. Unless noted, how the calls were made is not given here.

How the values were obtained:
[1] = antimalarial activity against Dd2 strain (AID 2302;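 active means growth inhibition above 50% at the single 2 µM test dose, taken to imply half-maximal potency below 2 µM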;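 further: 0% = DMSO untreated growth and 100% = chloroquine plus artemisinin killed control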); details: P. falciparum Dd2 in RBCs, LDH growth readout, 72 h; at 2 µM; stronger effect = higher value
[2] = HepG2 cytotoxicity, primary screen, cytotoxicity control for P. falciparum antimalarial project, cell-based, ATP luminescence (AID 2303;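 active means inhibition above 50%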;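 further: 0% = DMSO wells and 100% = digitonin-killed cells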); details: HepG2 viability, 24-48 h, at 10 µM, stronger effect = higher value
[3] = target: L-lactate dehydrogenase (Plasmodium falciparum (isolate CDC / Honduras)) (UniProt Q27743); assay: PfLDH activity inhibition – cell lysate, 3D7 strain, counter-screen for P. falciparum growth inhibition project (AID 2304);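 further: 0% = vehicle and 100% = reference inhibitor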; details: P. falciparum 3D7 crude extract, LDH APAD/NBT absorbance; at 2 µM; stronger effect = higher value
[4] = inhibition of 3D7 malaria parasite growth – strain 3D7 (AID 2306);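 further: 0% = DMSO wells and 100% = chloroquine plus artemisinin control wells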; details: P. falciparum 3D7 erythrocytic growth, LDH absorbance, 72 h; at 2 µM; stronger effect = higher value
[5] = target: Plasmodium falciparum protein kinase 6 (PK6, PF3D7_1337100) (UniProt Q8IDW1); assay: PfPK6 kinase inhibitors, biochemical, TCAMS library (AID 1159586); details: recombinant PfPK6, Kinase-Glo ATP depletion luminescence
[6] = target: Protein kinase 7 (PK7), Plasmodium falciparum 3D7 (PF3D7_0213400) (UniProt Q7YTF7); assay: inhibition of Plasmodium PK7 catalytic activity – biochemical, TCAMS antimalarial set, Kinase-Glo luminescence (AID 1159587); details: recombinant PfPK7, Kinase-Glo ATP depletion luminescence
[7] = target: Calcium-dependent protein kinase 4 (Plasmodium falciparum (isolate 3D7)) (UniProt Q8IBS5); assay: PfCDPK4 kinase inhibitors, biochemical, TCAMS library (AID 1159588; cut-off not given, nearly all actives have IC50 up to about 0.91 µM); details: recombinant PfCDPK4, Kinase-Glo ATP depletion luminescence
[8] = system: Hepatitis C virus NS3 helicase; assay: HCV NS3 helicase inhibitors, primary screen, biochemical, fluorescence polarization, LOPAC1280 library (AID 687035; in the data active means inhibition above about 37%); details: Purified HCV NS3 helicase, Cy5-dT15 ssDNA binding fluorescence polarization; stronger effect = higher value; concentration not given here
[9] = Cy5 fluorescence quenching or enhancement artefacts, artefact control for HCV NS3 helicase inhibitor project, biochemical, LOPAC1280 (AID 687037); details: Cy5-DNA-NS3h complex fluorescence interference counterscreen
[10] = growth inhibition of DIPG glioma cells, dose response, cell-based, JHH-DIPG-1, MIPE4.0, CellTiter-Glo, qHTS (AID 1347062; cut-off not given, nearly all actives have AC50 up to about 27 µM;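 further: cells exposed to compound for two days before readout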); details: JHH-DIPG-1 viability, CellTiter-Glo ATP luminescence
[11] = growth inhibition of DIPG glioma cells, dose response, cell-based, SU-DIPG-IV, MIPE4.0, CellTiter-Glo, qHTS (AID 1347063; cut-off not given, nearly all actives have AC50 up to about 30 µM;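 further: compound exposure lasted 48 hours before the viability readout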); details: SU-DIPG-IV viability, CellTiter-Glo ATP luminescence
[12] = modifiers of HSF1 nuclear foci, imaging, Selleck Cancer Library (AID 1347162; in the data active means plate-normalised HSF1 focus index below about 0.46); details: human cells, at 10 µM; SSMD: measured here: HSF1 foci SSMD mean; cell count: measured here: cell number; plate-normalised HSF1 focus index: stronger effect = lower value
[13] = phospholipid biosynthesis inhibitors in animal cells, primary screen, cell-based, LOPAC library, screen 4 (AID 1347384); details: phospholipid biosynthesis inhibition screen, at 10 µM
[14] = survival rescue of mitochondrial mutant cells in low glucose, primary screen, MELAS cybrids, Rieske KO mouse fibroblasts, CellTiter-Glo (AID 1508586;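 active means mean z-score across replicates of 1.96 or higher in either the MELAS or the Rieske mutant cell line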;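 further: z relative to plate mean and SD of compound and empty wells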)
[15] = target: NAD(+) hydrolase SARM1 (Homo sapiens) (UniProt Q6SZW1); assay: SARM1 TIR NADase inhibitors, cell lysate, NAD-Glo luminescence (AID 1508614;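 active means compound whose remaining NAD level is above about 45 nM, limit read from the data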); details: SAM-TIR HEK293T lysate NADase, at 1 µM, stronger effect = higher value
[16] = viability rescue of complex I mutant cybrids, primary screen, cell-based, galactose medium, ATP luminescence (AID 1645843;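 active means z-score of at least 1.8 in each of two replicates, scored against plate mean and spread of sample wells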;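 further: positive z means more ATP and so rescue of galactose-driven cybrid death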); details: complex I mutant cybrid cells, 72 h, stronger effect = higher value
[17] = system: Aerobactin synthetase IucA (Klebsiella pneumoniae); assay: IucA aerobactin synthetase inhibitors, biochemical, Tocris library, absorbance (AID 1345561); details: purified IucA enzyme assay, absorbance (OD) read-out; stronger effect = lower value;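 tested at 8 µM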;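 further: 100% = enzyme without compound and 0% = no enzyme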

Chain of L-lactate dehydrogenase (Plasmodium falciparum (isolate CDC / Honduras)) (Q27743 whole entry, looked up): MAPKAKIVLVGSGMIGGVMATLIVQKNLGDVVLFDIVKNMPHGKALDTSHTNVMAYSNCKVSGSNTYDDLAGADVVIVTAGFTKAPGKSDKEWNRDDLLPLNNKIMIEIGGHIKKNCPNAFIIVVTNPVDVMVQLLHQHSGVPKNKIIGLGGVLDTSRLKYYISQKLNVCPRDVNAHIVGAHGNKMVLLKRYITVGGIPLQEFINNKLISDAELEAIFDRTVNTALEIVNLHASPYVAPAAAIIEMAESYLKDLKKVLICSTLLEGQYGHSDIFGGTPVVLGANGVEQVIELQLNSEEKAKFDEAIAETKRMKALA
Chain of Calcium-dependent protein kinase 4 (Plasmodium falciparum (isolate 3D7)) (Q8IBS5 whole entry, looked up): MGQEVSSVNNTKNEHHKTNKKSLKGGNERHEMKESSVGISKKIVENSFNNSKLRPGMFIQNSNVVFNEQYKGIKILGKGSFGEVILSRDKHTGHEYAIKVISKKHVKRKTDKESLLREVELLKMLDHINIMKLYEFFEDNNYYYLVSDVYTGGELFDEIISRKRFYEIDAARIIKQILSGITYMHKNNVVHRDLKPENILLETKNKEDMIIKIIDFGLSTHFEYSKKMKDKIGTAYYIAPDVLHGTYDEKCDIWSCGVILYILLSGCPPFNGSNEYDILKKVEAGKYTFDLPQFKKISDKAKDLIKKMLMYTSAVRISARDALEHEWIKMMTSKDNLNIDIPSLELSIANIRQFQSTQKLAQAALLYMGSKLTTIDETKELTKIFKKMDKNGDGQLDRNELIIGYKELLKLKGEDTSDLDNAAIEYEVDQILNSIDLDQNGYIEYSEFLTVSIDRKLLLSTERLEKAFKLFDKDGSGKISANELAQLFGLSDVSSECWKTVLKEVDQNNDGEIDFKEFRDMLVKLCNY
Chain of Protein kinase 7 (PK7), Plasmodium falciparum 3D7 (PF3D7_0213400) (Q7YTF7 1-343): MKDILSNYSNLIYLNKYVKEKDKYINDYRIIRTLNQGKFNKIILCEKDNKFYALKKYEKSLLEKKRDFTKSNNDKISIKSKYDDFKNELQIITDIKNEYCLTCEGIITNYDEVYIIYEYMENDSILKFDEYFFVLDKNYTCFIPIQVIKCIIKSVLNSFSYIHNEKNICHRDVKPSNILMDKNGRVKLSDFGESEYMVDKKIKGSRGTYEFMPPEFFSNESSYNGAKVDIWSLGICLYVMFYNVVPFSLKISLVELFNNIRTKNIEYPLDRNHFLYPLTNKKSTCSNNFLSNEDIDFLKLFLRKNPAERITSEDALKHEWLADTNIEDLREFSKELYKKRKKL
Chain of Plasmodium falciparum protein kinase 6 (PK6, PF3D7_1337100) (Q8IDW1 1-305): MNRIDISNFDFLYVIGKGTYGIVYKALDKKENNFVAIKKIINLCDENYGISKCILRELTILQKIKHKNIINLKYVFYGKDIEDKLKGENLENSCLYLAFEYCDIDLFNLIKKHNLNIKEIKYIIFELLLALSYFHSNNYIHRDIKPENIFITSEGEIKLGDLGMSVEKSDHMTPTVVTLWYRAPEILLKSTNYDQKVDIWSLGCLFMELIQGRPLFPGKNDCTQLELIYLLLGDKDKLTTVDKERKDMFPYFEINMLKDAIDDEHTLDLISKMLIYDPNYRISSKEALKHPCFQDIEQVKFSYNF
Chain of NAD(+) hydrolase SARM1 (Homo sapiens) (Q6SZW1 whole entry, looked up): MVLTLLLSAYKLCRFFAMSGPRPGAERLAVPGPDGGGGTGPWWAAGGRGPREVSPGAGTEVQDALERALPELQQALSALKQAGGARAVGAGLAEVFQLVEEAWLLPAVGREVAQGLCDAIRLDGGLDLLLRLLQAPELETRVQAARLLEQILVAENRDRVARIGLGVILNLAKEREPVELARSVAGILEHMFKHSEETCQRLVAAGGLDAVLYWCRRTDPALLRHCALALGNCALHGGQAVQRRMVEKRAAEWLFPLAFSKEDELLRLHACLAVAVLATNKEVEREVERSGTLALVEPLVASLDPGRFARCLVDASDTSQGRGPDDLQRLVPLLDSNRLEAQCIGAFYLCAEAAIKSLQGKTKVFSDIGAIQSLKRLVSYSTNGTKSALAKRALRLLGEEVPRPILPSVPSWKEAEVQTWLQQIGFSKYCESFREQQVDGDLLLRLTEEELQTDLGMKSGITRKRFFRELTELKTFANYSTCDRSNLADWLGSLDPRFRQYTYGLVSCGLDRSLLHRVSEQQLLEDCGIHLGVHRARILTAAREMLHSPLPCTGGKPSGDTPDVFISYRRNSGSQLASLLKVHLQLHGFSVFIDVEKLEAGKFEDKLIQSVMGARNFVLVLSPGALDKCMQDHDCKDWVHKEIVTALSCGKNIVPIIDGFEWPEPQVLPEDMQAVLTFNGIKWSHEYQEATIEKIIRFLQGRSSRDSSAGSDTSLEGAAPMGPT

CN(C)c1cccc(CCNCCc2c[nH]c3ccc(Cl)cc23)c1
active: growth inhibition [1] 75% | growth inhibition [4] 94%
inactive: inhibition [2] 19% | inhibition [3] -6% | outcome [5] | outcome [6] | outcome [7]

COC(=O)c1ccc(CC(C)NCC(O)c2cccc(C(F)(F)F)c2)c(OC)c1 (centres undefined)
inactive: inhibition [2] 5% | inhibition [3] 7% | outcome [5] | outcome [6] | outcome [7]
active: growth inhibition [1] 98% | growth inhibition [4] 100%

CC(Cc1ccc(SC(C)C)cc1)NCC(O)c1cccc(Cl)c1 (centres undefined)
inactive: inhibition [2] 5% | inhibition [3] -3% | outcome [5] | outcome [6] | outcome [7]
active: growth inhibition [1] 97% | growth inhibition [4] 99%

CCOC(=O)c1c(CN2CCN(C)CC2)n(Cc2ccccc2)c2cc(Br)c(O)cc12
inactive: growth inhibition [1] 46% | inhibition [2] 11% | inhibition [3] -5% | outcome [5] | outcome [6] | outcome [7]
active: growth inhibition [4] 100%

CCC1=C[C@@H]2CN(C1)Cc1c([nH]c3ccccc13)[C@@](C(=O)OC)(c1cc3c(cc1OC)N(C)[C@H]1[C@@](O)(C(=O)OC)[C@H](O)[C@]4(CC)C=CCN5CC[C@]31[C@@H]54)C2
active: growth inhibition [1] 99% | growth inhibition [4] 98%
inactive: inhibition [3] -1% | outcome [5] | outcome [6] | outcome [7]

CCC(C)(C)N[C@@H](C)[C@@H](O)c1ccc(C(F)(F)F)cc1
active: growth inhibition [1] 90% | growth inhibition [4] 97%
inactive: inhibition [3] 2% | outcome [5] | outcome [6] | outcome [7]

CN1CC(c2ccc(Cl)c(Cl)c2)OC1=N (centres undefined)
inactive: growth inhibition [1] 3% | inhibition [3] 2% | outcome [5] | outcome [6] | outcome [7]
active: growth inhibition [4] 99%

CC[C@H]1CN2CC[C@@H]1C[C@H]2[C@H](O)c1cc(N2CCC(c3ccccc3)CC2)nc2ccc(OC)cc12
inactive: inhibition [2] 45% | inhibition [3] -5% | outcome [5] | outcome [6] | outcome [7]
active: growth inhibition [1] 98% | growth inhibition [4] 99%

CC(C)c1ccc(C=CC(=O)NC2CCC(CN3CCC(c4c[nH]c5ccccc45)CC3)CC2)cc1 (centres undefined)
active: growth inhibition [1] 85% | inhibition [2] 50% | growth inhibition [4] 101%
inactive: inhibition [3] -3% | outcome [5] | outcome [6] | outcome [7]

CN1CC=C(c2c[nH]c3ccc(C(=O)c4nccs4)cc23)CC1
active: growth inhibition [1] 73% | growth inhibition [4] 89%
inactive: inhibition [3] 7% | outcome [5] | outcome [6] | outcome [7]

CC[C@H]1CN2CC[C@@H]1C[C@H]2[C@H](O)c1ccnc2ccc(OC)cc12
active: growth inhibition [1] 61% | growth inhibition [4] 100%
inactive: inhibition [2] -8% | inhibition [3] -4% | outcome [5] | outcome [6] | outcome [7]

CC(O)(CS(=O)(=O)c1ccc(F)cc1)C(=O)Nc1ccc(C#N)c(C(F)(F)F)c1 (centres undefined)
inactive: inhibition [8] 0% | fluorescence ratio (interference) [9] 1 | plate-normalised HSF1 focus index [12] 1.1 | outcome [13] | z-score ([14]; MELAS cybrid survival, CellTiter-Glo 48 h, stronger effect = higher value) -0.358 and -0.11 and 0.746 | remaining NAD [15] 10 nM | z-score [16] -0.24 and -0.44 and 0.235
active: AC50 [10] 9.35 µM | AC50 [11] 13.2 µM
0.621 and -0.29 and 0.356: z-score ([14]; Rieske KO mouse fibroblast survival, CellTiter-Glo 72 h)
7580: cell count [12]
2.85: SSMD [12]

CCCCCSc1cc(O)c(C(CNC)C(C)C)cc1OC (centres undefined)
inactive: inhibition [2] 5% | inhibition [3] -4% | outcome [5] | outcome [6] | outcome [7]
active: growth inhibition [1] 99% | growth inhibition [4] 100%

O=C(NC1CCC(CN2CCC(c3c[nH]c4ccccc34)CC2)CC1)[C@H]1Cc2ccccc2CN1 (some centres undefined)
inactive: growth inhibition [1] 35% | inhibition [2] 29% | inhibition [3] 3% | outcome [5] | outcome [6] | outcome [7]
active: growth inhibition [4] 89%

CN(Cc1ccccc1)C1CCN(CCc2c[nH]c3ccc(F)cc23)CC1
active: growth inhibition [1] 91% | growth inhibition [4] 100%
inactive: inhibition [2] 28% | inhibition [3] 5% | outcome [5] | outcome [6] | outcome [7]

CN1CCC(COC(=O)C(O)(c2ccccc2)c2ccccc2)C1 (centres undefined)
active: growth inhibition [4] 98%
inactive: growth inhibition [1] 4% | inhibition [2] 0% | inhibition [3] -4% | outcome [5] | outcome [6] | outcome [7]

COc1ccc2[nH]cc(C3=CCNCC3)c2c1
inactive: remaining activity [17] 103% | z-score [16] -1.57 and -0.95

Cc1ccc(CC(C)NCC(O)c2cccc(Br)c2)cc1 (centres undefined)
active: growth inhibition [1] 97% | growth inhibition [4] 99%
inactive: inhibition [2] 7% | inhibition [3] 3% | outcome [5] | outcome [6] | outcome [7]

FC(F)(F)c1cccc(N2CCC(CN3CCC(c4c[nH]c5ccccc45)CC3)CC2)n1
inactive: growth inhibition [1] 10% | inhibition [2] 41% | inhibition [3] -3% | outcome [5] | outcome [6] | outcome [7]
active: growth inhibition [4] 84%

C=C[C@H]1CN2CC[C@@H]1C[C@H]2[C@H](O)c1cc(-c2ccc(F)cc2)nc2ccc(OC)cc12
active: growth inhibition [1] 98% | growth inhibition [4] 99%
inactive: inhibition [2] 5% | inhibition [3] -1% | outcome [5] | outcome [6] | outcome [7]

CC[C@H]1CN2CC[C@H]1C[C@H]2C(O)c1cc(OC)nc2ccccc12 (some centres undefined)
active: growth inhibition [1] 98% | growth inhibition [4] 100%
inactive: inhibition [2] -2% | inhibition [3] -1% | outcome [5] | outcome [6] | outcome [7]

CCOC(=O)c1c(C)n(C2CCCCC2)c2cc(Br)c(O)cc12
active: growth inhibition [1] 71% | growth inhibition [4] 98%
inactive: inhibition [2] 1% | inhibition [3] -3% | outcome [5] | outcome [6] | outcome [7]

Oc1cc2c(cc1CN1CCN(Cc3ccccc3)CC1)CCC2
active: growth inhibition [1] 92% | growth inhibition [4] 98%
inactive: inhibition [2] 1% | inhibition [3] 0% | outcome [5] | outcome [6] | outcome [7]

N#Cc1ccc(N(CC(=O)NCCc2ccccc2)CC2CC2)c2ccccc12
inactive: growth inhibition [1] 48% | inhibition [2] 0% | inhibition [3] -3% | outcome [5] | outcome [6] | outcome [7]
active: growth inhibition [4] 99%
